# In PubChem BioAssay AID743313 (Broad Institute, 2014):
# The source made the active and inactive calls.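 The calls were made as follows: active = cell killing with a fitted half-maximal concentration no more than twice the top valid dose used; inconclusive = flat curve with a moderate signal drop, or poor fit; inactive = the rest.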
# Experiment: HepG2 cell cytotoxicity, dose response, cytotoxicity control, plate reader, dry powder, set 7 (AID 743313)
# Conditions: HepG2 viability, ATP luminescence (CellTiter-Glo), 72 h; series mostly up to 26 µM
row,Compound,outcome
1,Cc1ccc(C(C)C)c(OCCn2c(=S)[nH]c3c(Cl)cccc32)c1,inactive
2,Cc1ccccc1OCCn1c(=S)[nH]c2ccccc21,inactive
3,COc1cccc(OCCn2c(=S)[nH]c3ccccc32)c1,inactive
4,CC(C)(C)c1ccc(OCCn2cnc3ccccc32)cc1,inactive
5,S=c1[nH]c2ccccc2n1CCOc1ccc(Cl)cc1,inactive
6,Cc1ccc(OCCn2c(SCCO)nc3ccccc32)c(C(C)C)c1,inactive
7,Cc1ccc(OCCn2c(=S)[nH]c3ccccc32)c(C(C)C)c1,inactive
